{
  "source": "PubChem BioAssay (Tox21)",
  "note": "Values joined by “and” are separate entries in the source; they are usually repeats but may differ in a detail not shown here. Equal entries are not always repeated. Results filed as inconclusive are left out. A structure can be active in one record and inactive in another. Active and inactive are the calls of the source. Calls follow the shape of the dose curve; as a rule, active = well fitted inhibition curve with a large enough effect in the repeat runs; inconclusive = weak or mixed curves; inactive = no such curve, though single readings can be large or run the other way. % is scaled to controls: 0 for no effect and ±100 for the full control effect; potency is read from the fitted curve at half-maximal effect.",
  "data": [
    {"molecular_target": "Cytochrome P450 2C9 (Homo sapiens) (UniProt P11712)", "sequence (P11712 whole entry, looked up)": "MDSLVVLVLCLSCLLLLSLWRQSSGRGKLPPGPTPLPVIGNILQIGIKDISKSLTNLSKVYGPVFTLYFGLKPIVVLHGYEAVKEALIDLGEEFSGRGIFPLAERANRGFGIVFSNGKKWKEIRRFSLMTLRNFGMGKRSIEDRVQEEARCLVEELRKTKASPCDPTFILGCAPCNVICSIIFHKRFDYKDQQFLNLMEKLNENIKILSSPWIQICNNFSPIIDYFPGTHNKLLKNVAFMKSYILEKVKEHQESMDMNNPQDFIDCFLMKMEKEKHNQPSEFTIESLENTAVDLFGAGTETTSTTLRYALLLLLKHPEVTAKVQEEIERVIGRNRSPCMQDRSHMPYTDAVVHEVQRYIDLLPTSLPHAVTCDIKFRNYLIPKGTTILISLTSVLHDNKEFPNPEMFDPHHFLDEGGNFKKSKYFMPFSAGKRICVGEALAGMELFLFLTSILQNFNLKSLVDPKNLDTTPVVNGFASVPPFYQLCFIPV", "test": "Cytochrome P450 Family 2 Subfamily C Member 9 (CYP2C9) small molecule antagonists: luciferase reporter qHTS assay (AID 1671198); also: nearly all actives have a fitted effect of over 50% in size", "conditions": "P450-Glo CYP2C9 enzyme assay, luciferin luminescence; series mostly up to 115 µM; activity change, negative = inhibition: at the top concentration", "how_it_was_run": "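CYP2C9 activity was measured with a P450-Glo proluciferin substrate. Enzyme–substrate mix was held with compound for 10 min at room temperature, then NADPH regeneration solution was added for 1 h at 37C. Luciferin product was read as luminescence.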", "values": [
      {"compound": "[N-]=[N+]=[N-]", "Potency": "38.6 µM (active) and 35.6 µM (active)"},
      {"compound": "CCOP(=S)(OCC)Oc1cnc2ccccc2n1", "Potency": "inactive and 1.12 µM (active)"},
      {"compound": "CC(C)(C)OOC(C)(C)C", "activity change, negative = inhibition": "-7.3% (inactive)"},
      {"compound": "CC(C)C1(C)N=C(c2nc3ccccc3cc2C(=O)O)NC1=O", "note": "(configuration not stated)", "Potency": "inactive"},
      {"compound": "CCCCOC(=O)c1ccccc1C(=O)OCCCC", "Potency": "35.6 µM (active)"},
      {"compound": "CC(C)(C)C(O)(CCc1ccc(Cl)cc1)Cn1cncn1", "note": "(configuration not stated)", "Potency": "3.21 µM (active) and 3.56 µM (active)"},
      {"compound": "O=C(NC(=O)c1c(F)cccc1F)Nc1cc(Cl)c(OC(F)(F)C(F)C(F)(F)F)cc1Cl", "note": "(configuration not stated)", "Potency": "11.2 µM (active) and 17.4 µM (active)"},
      {"compound": "CC(C)=C[C@@H]1[C@@H](C(=O)OCc2coc(Cc3ccccc3)c2)C1(C)C", "Potency": "1.42 µM (active) and 5.49 µM (active)"},
      {"compound": "CCC12COCN1COC2", "activity change, negative = inhibition": "-9.96% (inactive)"},
      {"compound": "CC(C)OC(=O)Nc1cccc(Cl)c1", "Potency": "55.6 µM (active) and 71 µM (active)"},
      {"compound": "O=c1[nH]c(=O)[nH]c(=O)[nH]1", "activity change, negative = inhibition": "-5.29% (inactive)"},
      {"compound": "CCc1cccc(C)c1N(C(=O)CCl)C(C)COC", "note": "(configuration not stated)", "Potency": "29.9 µM (active) and 28.3 µM (active)"},
      {"compound": "CCCN(CCC)c1c([N+](=O)[O-])cc(C(F)(F)F)cc1[N+](=O)[O-]", "Potency": "22.4 µM (active)"},
      {"compound": "CCN(CC)CCO", "Potency": "inactive"},
      {"compound": "CCC[CH2][Sn]([Cl])([Cl])[Cl]", "activity change, negative = inhibition": "-1.02% (inactive)"},
      {"compound": "C#CC(C)(C)NC(=O)c1cc(Cl)cc(Cl)c1", "Potency": "71.7 µM (active) and inactive"},
      {"compound": "Nc1ccc(Br)cc1", "Potency": "35.5 µM (active) and 35.6 µM (active)"}
    ]}
  ]
}
